# In PubChem BioAssay (Tox21):
# Inconclusive results are not listed. A call without a number means that no potency is given here. Activity calls are given as the source filed them. The call rests on the fitted dose curve; in most records, active means well fitted activation curve with a large enough effect in the signal ratio in the repeat runs (not every such curve was filed as active); inconclusive means weak or mixed curves; inactive means flat fitted curve, though single readings scatter; the % refers to the signal ratio.
# Experiment: p53 small molecule agonists, cell-based qHTS assay (AID 1963582)
# Procedure, shortened: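 p53RE-bla reporter cells, compounds added in DMSO after 5 h plating, incubated 16 h at 37 C. Beta-lactamase read via 2 h room-temperature LiveBLAzer B/G FRET substrate, fluorescence intensity.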
SMILES,activation,Potency
CN1C[C@@H]2C[C@H]1CN2c1cc2c(cc1F)c(=O)c(C(=O)O)cn2C1CC1,6.22% [at 13.5 µM] (inactive),–
COc1cc2c3cc1Oc1cc(ccc1O)C[C@@H]1c4c(cc(OC)c(O)c4Oc4ccc(cc4)C[C@@H]3N(C)CC2)CC[N+]1(C)C,–,inactive
CCCOc1ccccc1-c1nc2n[nH]nc2c(=O)[nH]1,–,inactive
NCCCC[C@H](N[C@@H](CCc1ccccc1)C(=O)O)C(=O)N1CCC[C@H]1C(=O)O,–,inactive
CCC1=C(C)CN(C(=O)NCCc2ccc(S(=O)(=O)NC(=O)NC3CCC(C)CC3)cc2)C1=O (stereo not given),–,inactive
Cc1ccc(C(=O)c2ccc(CC(=O)O)n2C)cc1,–,inactive
CC(C)(C)NCC(O)c1cc(O)cc(O)c1 (stereo not given),–,inactive
CN1CCC(=C2c3ccccc3CC(=O)c3sccc32)CC1,–,inactive
COc1cc(N)c(Cl)cc1C(=O)NC1CCN(CCCOc2ccc(F)cc2)CC1OC (stereo not given),–,inactive
CN1CCN(CCCN2c3ccccc3Sc3ccc(Cl)cc32)CC1,–,inactive
[Cu+],–,inactive
FC(F)(F)C(F)(F)C(F)(F)C(F)(F)C(F)(F)C(F)(F)C(F)(F)C(F)(F)C(F)(F)C(F)(F)F,-0.0202% [at 5.99 µM] (inactive),–
FC(F)(F)C(F)(F)C(F)(F)C(F)(F)CCI,–,inactive
C=COC(=O)C(C)(CC)CCC(C)C (stereo not given),–,inactive
CCOC(=O)Cn1c(=O)sc2cccc(Cl)c21,–,inactive
